Experimental data: PubChem BioAssay (NCI)
The panel holds about 79,000 compounds, 15% with a hit somewhere; the sample as a whole holds those more often. Cut-off read from the data, not from the text of the source: active = growth inhibition above about 70%; inactive = the rest.

Assays:
[1] = NCI Yeast Anticancer Drug Screen. Data for the rad50 strain (AID 155);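 note: 0% = growth of vehicle-only cultures of the same strain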; details: S. cerevisiae rad50 strain growth inhibition, hits give high values; at 50.0 µM unless noted
In short: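 Relative growth inhibition (compound vs vehicle) was measured in yeast with a defined repair-gene alteration.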

[2] = NCI Yeast Anticancer Drug Screen. Data for the mec2-1 strain (AID 157); details: S. cerevisiae mec2-1 strain, hits give high values; at 50.0 µM unless noted
In short: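 Using mec2-1 yeast: add compound, measure growth, express inhibition versus vehicle-treated cultures.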

[3] = NCI Yeast Anticancer Drug Screen. Data for the sgs1 mgt1 strain (AID 161);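 note: 0% = growth of cultures given vehicle only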; details: S. cerevisiae sgs1 mgt1 strain, hits give high values; at 50.0 µM unless noted
In short: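 Yeast cells carrying a defined DNA-repair defect were exposed to test compounds. Growth inhibition was measured relative to vehicle-treated controls.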

[4] = NCI Yeast Anticancer Drug Screen. Data for the cln2 rad14 strain (AID 165);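 note: 0% = growth equal to vehicle treated cultures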; details: S. cerevisiae cln2 rad14 strain, hits give high values; at 50.0 µM unless noted
In short: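 Yeast strain cln2 rad14, bearing defects in cell cycle control and DNA repair, serves as the test system; values reflect growth inhibition compared with vehicle.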

[5] = NCI Yeast Anticancer Drug Screen. Data for the bub3 strain (AID 167); details: S. cerevisiae bub3 mutant strain, hits give high values; at 50.0 µM unless noted
In short: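 Screening used yeast with an engineered genetic alteration affecting cell cycle control. Compound-exposed cultures were compared with vehicle cultures, and reduced growth was taken as inhibition.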

[6] = NCI Yeast Anticancer Drug Screen. Data for the mlh1 rad18 strain (AID 175); details: S. cerevisiae mlh1 rad18 strain growth inhibition, hits give high values; at 50.0 µM unless noted
In short: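 Steps: expose repair-defective yeast to compound; measure growth; express inhibition against vehicle-treated controls.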

Measured: growth inhibition

CC(=O)Nc1cc(C)cc(CO)c1C
inactive: [1] 13.6% | [2] -3.05% | [3] -10.1% | [4] -23.6% | [5] -1.15% | [6] -26.6%

N#C/C(=C\c1cc(Cl)cc(Cl)c1O)c1nc2ccccc2[nH]1
inactive: [1] 43% | [2] 13.7% | [3] 38.4% | [4] 11.5% | [5] 26.9% | [6] 5.65%

N=c1oc(-c2ccccc2)cc2ccccc12
inactive: [1] 29.8% | [2] -9.4% | [3] -12.3% | [4] -45.8% | [5] 15.6% | [6] 11.7%

O=C(NC(NC(=O)c1ccccc1)c1ccccc1)c1ccccc1
inactive: [1] 2.1% | [2] -9.2% | [3] 1.25% | [4] -55.2% | [5] 8.55% | [6] -0.9%

Cc1ccc(C)c(CCCCS(=O)(=O)O)c1
inactive: [1] -27.9% | [2] -8.1% | [3] -5.75% | [4] -40.4% | [5] 1.2% | [6] -7.6%

COc1cc2c(cc1OC)NC(=O)NC(Cc1ccc3c(c1)OCO3)CC2 (stereo not given)
inactive: [1] 20.6% | [2] 10.8% | [3] 13.8% | [4] -47% | [5] 22.3% | [6] 27.3%

C(#Cc1ccccc1)CC#Cc1ccccc1
inactive: [1] 5.4% | [2] 10.2% | [3] -11.7% | [4] -0.3% | [5] -11.2% | [6] 3.05%

O=C(/C=C/c1ccc(OCc2ccccc2)cc1)c1cccc([N+](=O)[O-])c1
inactive: [1] 4.7% | [2] 6.35% | [3] -5.85% | [4] 9.15% | [5] -0.05% | [6] 12.2%

CC(=O)OCC1OC(n2c(-c3ccccc3)c(N=Nc3ccc(C)cc3)c(C)c(C#N)c2=S)C(OC(C)=O)C(OC(C)=O)C1OC(C)=O (stereo not given)
inactive: [1] -22.6% | [2] -25.1% | [3] -22.9% | [4] 4.05% | [5] -4.9% | [6] 1.1%

OCC1OC(n2cnc3c(/C=C(/O)c4ccccc4)ncnc32)C(O)C1O (stereo not given)
inactive: [1] -32.6% | [2] -27% | [3] 0.35% | [4] -13.5% | [5] -27.1% | [6] 5.35%

Cc1c(C(=O)CC(=O)C(=O)Nc2ccc(Cl)c(Cl)c2)[n+](=O)c2ccccc2n1[O-]
inactive: [1] 12.6% | [2] 16.9% | [3] -16.1% | [4] 34.5% | [5] 19.4% | [6] 20.2%

COc1ccc(/C=N/N2CN(C(C)C(=O)O)B(NCCC(C)C)N=C2N)cc1OC (stereo not given)
inactive: [1] -0.5% | [2] -10.3% | [3] 20.9% | [4] 6.3% | [5] 29.2% | [6] -4.1%

N=C1OCCN1/N=C/c1ccc([N+](=O)[O-])o1
inactive: [1] 33.4% | [2] -2.3% | [3] 66.8% | [4] -3.5% | [5] 20.6% | [6] 52.2%

C=C1C(=O)O[C@@H]2O[C@@]3(C)CC[C@H]4[C@H](C)CC[C@@H]1[C@@]24O3
inactive: [1] 26.6% | [2] 26.9% | [3] 52.1% | [4] 22% | [5] 12.2% | [6] 40.5%

COc1ccc(C2NC3=C(CCCC3)N2)cc1
inactive: [1] 26.4% | [2] 4.45% | [3] -13.9% | [4] 8.3% | [5] -3.9% | [6] 32.9%

Cc1nc(-c2cccnc2)sc1C(=O)CC(=O)C(=O)Nc1cccc(NC(=O)C(=O)CC(=O)c2sc(-c3cccnc3)nc2C)n1
inactive: [1] 20.2% | [2] -0.75% | [3] -21.6% | [4] 0.1% | [5] -12.9% | [6] 6.85%

CN(C)c1ccc(C=Nc2c(N)n(C)c(=O)n(C)c2=O)cc1
inactive: [1] -12.3% | [2] -0.2% | [3] -11.2% | [4] -32.7% | [5] -9.45% | [6] -2.9%

CC1=N/C(=C\c2cccc([N+](=O)[O-])c2)C(=O)O1
inactive: [1] -6.9% | [2] -30.8% | [3] 5.1% | [4] 3.35% | [5] -10.7% | [6] 13.5%

CCOC(=O)c1cc2c(-c3ccccc3)c(-c3ccccc3)c(-c3ccccc3)c(-c3ccccc3)n2n1
inactive: [1] 10.2% | [2] 15.2% | [3] 0.25% | [4] 31.9% | [5] -1.45% | [6] -0.4%

CCN(CC)CCOC(=O)Cc1cccc2c(=O)cc(-c3ccccc3)oc12
inactive: [1] -1.65% | [2] -11.7% | [3] -3.65% | [4] -3.9% | [5] 14.8% | [6] -53%
